In all, about 18,000 sequences were measured (“log2 normalized intensity”: median about 0.36, highest 2% from about 7.3 on). What follows is part of a selection rich in the highest values, with near analogues and random picks from the rest.
biological target: T1, HNF4alpha8 (COS-7 nuclear extract) (Homo sapiens, UniProt P41235-5 1-452); assay: protein-binding microarray; COS-7 nuclear extract on double-stranded Agilent 4x180k PBM; binding buffer, salt, pH and temperature not given in the material; high values mean tight binding; conditions: chain copies: 2; label: 3' end of strand 1 on the slide; dsDNA, one strand shown
T1 sequence: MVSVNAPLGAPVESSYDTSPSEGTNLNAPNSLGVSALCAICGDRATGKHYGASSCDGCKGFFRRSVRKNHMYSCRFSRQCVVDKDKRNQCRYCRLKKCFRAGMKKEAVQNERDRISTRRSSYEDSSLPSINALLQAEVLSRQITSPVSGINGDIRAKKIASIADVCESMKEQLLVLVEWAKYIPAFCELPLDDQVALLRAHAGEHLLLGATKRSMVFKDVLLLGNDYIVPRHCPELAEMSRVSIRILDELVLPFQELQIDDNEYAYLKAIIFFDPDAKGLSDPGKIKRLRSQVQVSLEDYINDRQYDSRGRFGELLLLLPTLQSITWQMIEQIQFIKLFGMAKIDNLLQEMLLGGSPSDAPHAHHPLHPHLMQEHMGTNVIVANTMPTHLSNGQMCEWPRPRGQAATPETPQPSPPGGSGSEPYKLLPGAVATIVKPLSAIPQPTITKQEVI
Procedure, shortened: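 Using CaPO4, COS-7 cells were transiently transfected with a human HNF4α isoform expression vector, and their nuclear extracts were applied to a custom Agilent SurePrint G3 4x180k double-stranded oligonucleotide array (~60 nt; ~44,000 test sequences in quadruplicate). Bound HNF4α was imaged at 2-µm resolution with an Agilent G2565CA scanner. Agilent software supplied the background-corrected, normalized gProcessedSignal that serves as the binding signal.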

Sequence	binding signal [log2 normalized intensity]
TGGGAGCAAAGGTCAAGAGTTTTAAAGTATGCCTAGGGAGATTAGAGTATCGGTCGA	5.47
GTTAAGTGAGTGGACTTTGGTCCTGGTCAGGCCTAGGGAGATTAGAGTATCGGTCGA	7.53
CCTAGGTGCTGAAGATGCAACAGTGACCCAGCCTAGGGAGATTAGAGTATCGGTCGA	3.1
AGCAATCATATATGCATTTGTCTCAGGTGGGCCTAGGGAGATTAGAGTATCGGTCGA	1.26
ATAAGGGGCAGCAAACCTACCTGAACTTTGGCCTAGGGAGATTAGAGTATCGGTCGA	3.58
GTCCAAAGGTCAGCAAGCCTGGAGTTCTGAGCCTAGGGAGATTAGAGTATCGGTCGA	5.05
TCTTCTCAGTGTTTTGGGTCCTACAGAACCGCCTAGGGAGATTAGAGTATCGGTCGA	0.643
TCACCTACTGACCTTTCTCCCTTTTCACAGGCCTAGGGAGATTAGAGTATCGGTCGA	3.5
AGTGGTTTCAAGGTGACCCCACGGAGCTGCGCCTAGGGAGATTAGAGTATCGGTCGA	3
GTCAGTCTTTGTTCTAGTAAGGCCTTCAAAGCCTAGGGAGATTAGAGTATCGGTCGA	0.595
CCCCATATCCAGTCAATCCCGTGGACTTTGGCCTAGGGAGATTAGAGTATCGGTCGA	6.13
GAGTTGGAGAAGAGCAAAGATCATCTGGTGGCCTAGGGAGATTAGAGTATCGGTCGA	1.45
AATTCCAGTTTGGACTTTGATCCTGATGACGCCTAGGGAGATTAGAGTATCGGTCGA	10
AAGATAATGGGTCCGAAGGTCAGCTGACCAGCCTAGGGAGATTAGAGTATCGGTCGA	5.57
TCGAATGGTATGCTAGAGTACTTGGACTTTGCCTAGGGAGATTAGAGTATCGGTCGA	7.5
GCAAAGTTCAACCCTGAATGTGTGCTGGCCGCCTAGGGAGATTAGAGTATCGGTCGA	1.12
CTATCTGCCTGCAGGAGAGAGCAAAGTCCAGCCTAGGGAGATTAGAGTATCGGTCGA	8.21
TTCCTTATCTGGAATTCCTCCTCCTGTTTGGCCTAGGGAGATTAGAGTATCGGTCGA	0.85
TGCTCACGTTTTCCTGCTGACCCTCTCCCCGCCTAGGGAGATTAGAGTATCGGTCGA	4.22
ACACAGGACTTGATCCAGGGCAAAGGTCATGCCTAGGGAGATTAGAGTATCGGTCGA	7.91
AGATACTGAATCTCCCAGTGCTTTGATCTTGCCTAGGGAGATTAGAGTATCGGTCGA	1.39
CAATAAGCAATACATTGAACTTTGAACACCGCCTAGGGAGATTAGAGTATCGGTCGA	7.99

Sequence	binding signal [log2 normalized intensity]
AGAGCGATCAAAGGTCACAGAGACCACAGGGCCTAGGGAGATTAGAGTATCGGTCGA	5.89
TCACCAGGATGGGCCATGACCTTTACCCCCGCCTAGGGAGATTAGAGTATCGGTCGA	10
GGGCAGGGTCAGAACCTGCCCATGACCTTTGCCTAGGGAGATTAGAGTATCGGTCGA	6.45
TGCGTGTTATCTATGGAACATGGACTTTGAGCCTAGGGAGATTAGAGTATCGGTCGA	9.28
CAAGCTGACAAACATGTATCAGTGATAGACGCCTAGGGAGATTAGAGTATCGGTCGA	-0.0274
ACAGCACTTAGGGTTCAAAGGTTGTTGAGCGCCTAGGGAGATTAGAGTATCGGTCGA	6.67
GAACAGTCCTACAAATGATCAAAGGTTGGTGCCTAGGGAGATTAGAGTATCGGTCGA	3.74
ATGTCTCCAGAAACCAACCTTTGATCATTCGCCTAGGGAGATTAGAGTATCGGTCGA	5.75
CTTCCATATAACCCTTGAACCTTCTTCTTGGCCTAGGGAGATTAGAGTATCGGTCGA	4.81
GGCTTGATCCCTGAACTTTGCTCCCACCCTGCCTAGGGAGATTAGAGTATCGGTCGA	6.25
CCATGGTAAGAACTACAGTTGACCTTTGAAGCCTAGGGAGATTAGAGTATCGGTCGA	8.15
TGGCCAAAGTTCAGTAAATCTTAGAGAACAGCCTAGGGAGATTAGAGTATCGGTCGA	2.27
AGCATGGAGAAAATTCTGGACCTTCTTATCGCCTAGGGAGATTAGAGTATCGGTCGA	1.59
ATATCTGCCTCAGTAGTAGTGAAAAATGAAGCCTAGGGAGATTAGAGTATCGGTCGA	0.637
CTTTAGGACTTTGAACCTTGGGTCTGTAATGCCTAGGGAGATTAGAGTATCGGTCGA	6.82
AGGGGCTATTTCTGACCTTTGCACCAGAGAGCCTAGGGAGATTAGAGTATCGGTCGA	7.69
AGGTCGCAAGCACTGGCTCTGGGGTCAAAGGCCTAGGGAGATTAGAGTATCGGTCGA	4.08
TTTATTAGGGGTCAGCAAAGAACTCCCCAGGCCTAGGGAGATTAGAGTATCGGTCGA	2.41
GTGACCTTTGACCTCTGGCCTTTGCAGTTAGCCTAGGGAGATTAGAGTATCGGTCGA	8.79
CGACCCCTCGAGGCAACCTTTGACCTGGTAGCCTAGGGAGATTAGAGTATCGGTCGA	8.16
GAGTCTGTTGTCTAACATTTTTGACCTTCAGCCTAGGGAGATTAGAGTATCGGTCGA	4.68
CGCATCTGAAGATAAGAGAAGTTGCTCTTTGCCTAGGGAGATTAGAGTATCGGTCGA	2.63

Sequence	binding signal [log2 normalized intensity]
TTGGACTTTGGTCATCCTTTACTTTCCCAAGCCTAGGGAGATTAGAGTATCGGTCGA	6.14
GACTGTCTTAGGAAAGAACAGGTCAAAGGTGCCTAGGGAGATTAGAGTATCGGTCGA	5.06
AATACGACCTTTGGACAGGGTGACGTCATTGCCTAGGGAGATTAGAGTATCGGTCGA	6.84
ACATCAGAAGTTGGACTTTGTACATTCCAAGCCTAGGGAGATTAGAGTATCGGTCGA	8.13
TTACCATATTTACTTATGGTTTGACCCTGCGCCTAGGGAGATTAGAGTATCGGTCGA	5.23
TCTTGGAATGTTGAACCTTTCTTTGTCTTTGCCTAGGGAGATTAGAGTATCGGTCGA	2.31
AAATTATTACTCCCACCGTGTGTGCACTTTGCCTAGGGAGATTAGAGTATCGGTCGA	3.9
GGCTAAACCTAGCCCCCTTTCCCTTATCTTGCCTAGGGAGATTAGAGTATCGGTCGA	2.81
CAACTCCAAAGTCCAAAGTCCAGTCTTATCGCCTAGGGAGATTAGAGTATCGGTCGA	8.47
TCATTTCTGCTTGCAACCAAAGGAGTCCTGGCCTAGGGAGATTAGAGTATCGGTCGA	-0.447
TGACCTTGCAGTGGCAAGGCAAAAGAGACAGCCTAGGGAGATTAGAGTATCGGTCGA	0.892
GCAGGGGATGCCCTTTGACCTCTGCTTCCTGCCTAGGGAGATTAGAGTATCGGTCGA	8.67
GTCTGACCAACCTGTCCAAAGGTCATCTGTGCCTAGGGAGATTAGAGTATCGGTCGA	7.75
TCAAAGTCCAAATAGCGCTAACTCTATATCGCCTAGGGAGATTAGAGTATCGGTCGA	0.779
CACTATCACCAGGATGGGCCATGACCTTTAGCCTAGGGAGATTAGAGTATCGGTCGA	4.97
TAGGGCCTTGCTATGGAGTGGACTTTGGCTGCCTAGGGAGATTAGAGTATCGGTCGA	7.22
TCAGGAGCCCCACAGAGCAAAGGTCATGCAGCCTAGGGAGATTAGAGTATCGGTCGA	6.34
CCTCTGAAAACTTTTACTGGGAAGAGATAAGCCTAGGGAGATTAGAGTATCGGTCGA	-0.817
CCTGCTTCCAGGCTTGTACCTTGACCTTCTGCCTAGGGAGATTAGAGTATCGGTCGA	7.46
TTGCAGACCTTGGTCAAAGTGACACATTCCGCCTAGGGAGATTAGAGTATCGGTCGA	0.772
AAGTTCATGGAAAGTTTCACTTTCTCTTATGCCTAGGGAGATTAGAGTATCGGTCGA	0.0777
GCCCTTTGCCCTTTGCCCAACCCTCTCCCAGCCTAGGGAGATTAGAGTATCGGTCGA	6.2

Sequence	binding signal [log2 normalized intensity]
AATACTCCAGTCATTGTACAAACACATACCGCCTAGGGAGATTAGAGTATCGGTCGA	-0.533
GGTGGACTTTGGCCGTGAAGCCGTCCTGTCGCCTAGGGAGATTAGAGTATCGGTCGA	5.87
GGCCAGGTGGGCTGCTCCCAGTGCCCTTTGGCCTAGGGAGATTAGAGTATCGGTCGA	4.47
GAGAGAAAAAATCAGAGAGCAAAGGTGATCGCCTAGGGAGATTAGAGTATCGGTCGA	2.63
AGGGAATTTCTAGGTTTGATCTTTGCCCTAGCCTAGGGAGATTAGAGTATCGGTCGA	7.66
AGGCCGGTTGGCCAGGTTCCTCCACCGTCAGCCTAGGGAGATTAGAGTATCGGTCGA	-0.785
GCCACATCCTGTCTCCTTTAACCTTCATTCGCCTAGGGAGATTAGAGTATCGGTCGA	1.97
AATGATGATGACTTTTGACCCCAGGGGAAAGCCTAGGGAGATTAGAGTATCGGTCGA	6.38
ATTGACATTTGGGGTCAGATAATTCTTTGCGCCTAGGGAGATTAGAGTATCGGTCGA	2.42
TACCTGTGCAGATATTTAACCTTTGATCTGGCCTAGGGAGATTAGAGTATCGGTCGA	8.15
AATATCTCAGCACATGGCAGTGTACACTAGGCCTAGGGAGATTAGAGTATCGGTCGA	0.805
TGGACTGTTCAAGACCAAAGGTCATGGCAAGCCTAGGGAGATTAGAGTATCGGTCGA	5.58
GAGACAGCTCCACAGCTGGACTTTGGCTGCGCCTAGGGAGATTAGAGTATCGGTCGA	6.17
ATACAGAATCAATGCCTGATTCCAAAGTCCGCCTAGGGAGATTAGAGTATCGGTCGA	6.36
TCATTGCCTCTGGGCTTTGATGGACATTGCGCCTAGGGAGATTAGAGTATCGGTCGA	3.92
AACCTCCTTTGAGATAGCTATGATTATCCTGCCTAGGGAGATTAGAGTATCGGTCGA	-0.867
CCAGGCTGATTTAGCTATTTGACCTTCGGCGCCTAGGGAGATTAGAGTATCGGTCGA	5.84
CCAGTTCTTTTGACCTTTGCCTCATTCTTAGCCTAGGGAGATTAGAGTATCGGTCGA	7.02
CCCATCGACCTTTGCTCCCGACTCTGAGGCGCCTAGGGAGATTAGAGTATCGGTCGA	5.95

From PMC10726135, “HNF4α isoforms regulate the circadian balance between carbohydrate and lipid metabolism in the liver”
